Results as given in PubChem BioAssay AID485346 (Sanford-Burnham Center for Chemical Genomics, 2010).
The campaign covered roughly 330,000 compounds. About 10,000 (3%) were called active.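 Rule for the calls: active = inhibition of at least 50% at 8 µM in the primary screen; inactive = the rest.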 This excerpt belongs to a sample that is enriched for actives.

Biological target: Protein Mdm4 (Homo sapiens) + E3 ubiquitin-protein ligase Mdm2 (Homo sapiens) (UniProt O15151+Q00987)
Test: disruptors of Mdm2/MdmX RING complex – cell-based, luminescence, split luciferase, SaOS-2, uHTS, primary screen (AID 485346)
Details: SaOS-2 split-luciferase Mdm2/MdmX complementation, at 8 µM, hits give high values

Sequence of Protein Mdm4 (Homo sapiens) + E3 ubiquitin-protein ligase Mdm2 (Homo sapiens) (O15151 whole entry, looked up): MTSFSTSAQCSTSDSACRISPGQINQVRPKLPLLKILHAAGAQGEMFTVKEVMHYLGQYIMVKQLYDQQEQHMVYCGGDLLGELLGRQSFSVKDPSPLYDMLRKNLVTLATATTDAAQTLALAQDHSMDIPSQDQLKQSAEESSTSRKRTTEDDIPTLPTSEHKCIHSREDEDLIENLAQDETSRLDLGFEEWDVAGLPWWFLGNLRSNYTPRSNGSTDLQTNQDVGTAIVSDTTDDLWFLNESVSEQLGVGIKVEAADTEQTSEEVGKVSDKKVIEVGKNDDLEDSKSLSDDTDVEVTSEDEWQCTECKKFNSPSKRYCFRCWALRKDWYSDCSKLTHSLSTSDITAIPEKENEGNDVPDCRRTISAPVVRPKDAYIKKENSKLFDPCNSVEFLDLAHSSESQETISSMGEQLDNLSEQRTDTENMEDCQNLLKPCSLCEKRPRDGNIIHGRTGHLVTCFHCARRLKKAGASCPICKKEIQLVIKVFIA
Sequence of Protein Mdm4 (Homo sapiens) + E3 ubiquitin-protein ligase Mdm2 (Homo sapiens) (Q00987 whole entry, looked up): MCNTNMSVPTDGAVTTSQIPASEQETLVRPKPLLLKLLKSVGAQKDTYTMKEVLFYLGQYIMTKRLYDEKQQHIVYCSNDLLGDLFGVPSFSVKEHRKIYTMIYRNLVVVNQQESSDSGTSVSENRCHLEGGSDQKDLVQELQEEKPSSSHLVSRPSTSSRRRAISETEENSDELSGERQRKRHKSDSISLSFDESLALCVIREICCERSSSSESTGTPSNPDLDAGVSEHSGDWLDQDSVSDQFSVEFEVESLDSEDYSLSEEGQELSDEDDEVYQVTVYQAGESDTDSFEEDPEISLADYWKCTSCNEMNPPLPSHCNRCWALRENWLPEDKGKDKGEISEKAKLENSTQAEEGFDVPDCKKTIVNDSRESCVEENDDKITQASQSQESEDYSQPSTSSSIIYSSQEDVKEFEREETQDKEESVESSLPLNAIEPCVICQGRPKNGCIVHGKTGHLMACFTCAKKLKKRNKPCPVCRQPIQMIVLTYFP

SMILES	inhibition
CC(=O)NC(Cc1ccc(F)c(F)c1)C(=O)NC1CCN(c2nnnn2-c2ccccc2)CC1 (centres undefined)	6.6% (inactive)
OC(COc1ccc(F)cc1Cl)CN1CCc2ccccc2C1 (centres undefined)	-9.27% (inactive)
CC(C#N)OC(=O)c1cccnc1SCC(=O)Nc1ccc2c(c1)OCO2 (centres undefined)	-12.8% (inactive)
NS(=O)(=O)c1ccc(CCNC(=O)c2ccc([N+](=O)[O-])cc2[N+](=O)[O-])cc1	-0.842% (inactive)
CCOc1ccccc1C1C(C(=O)OC)=CN(C)C=C1C(=O)OC	8.07% (inactive)
CN(C)CCNC(=O)/C(=C/c1cccc([N+](=O)[O-])c1)NC(=O)c1ccccc1	-8% (inactive)
C#CCOCCOCCOCCNc1nc(N2CCN(C(=O)CCCCCCCCCCNC(=O)[C@H]([C@@H](C)CC)n3cc(CCCCN=C(N)N)nn3)CC2)nc(N2CCN(C(=O)CCCCCCCCCCNC(=O)[C@H](CO)n3cc(CCCSC)nn3)CC2)n1	12.1% (inactive)
C=CCNC(=O)/C=C/c1ccc(C(C)C)cc1	-111% (inactive)
CC(C)Oc1ccc(CCC(=O)NNC(=S)NCc2ccccc2)cc1	-12.8% (inactive)
O=c1oc2ccccc2c(CNc2ccccc2)c1[N+](=O)[O-]	7.52% (inactive)
O=C(CCl)Nc1cccc(CP(=O)(c2ccccc2)c2ccccc2)c1	96.3% (active)
COc1ccc(S(=O)(=O)N2CCCCCC2)cc1NC(=O)Cc1ccc(OC)c(OC)c1	7.01% (inactive)
CCCCCCCCCCOC(=O)C[N+](C)(C)CC1CCCCC1O (centres undefined)	23.5% (inactive)
CC(=NCc1ccco1)C1=C(O)c2ccccc2C1=O	-27.5% (inactive)
CCN(C[C@H]1N[C@@](CC)(C(=O)OC)[C@H]2C(=O)N(Cc3ccccc3)C(=O)[C@@H]12)S(=O)(=O)c1ccccc1	9.24% (inactive)
Fc1ccccc1Cn1cnc(NC(=S)NCCc2ccccc2)n1	45.1% (inactive)
CCc1ccc(OCC2c3cc(OC)c(OC)cc3CCN2C(C)=O)cc1 (centres undefined)	6.86% (inactive)
CN(NC(=O)c1ccccc1)c1nc2ccccc2nc1C(F)(F)F	59.8% (active)
Cc1cc(O)c(C(=O)/C=C/c2c(F)c(F)c(F)c(F)c2F)c(=O)o1	8.23% (inactive)
CN(CCc1ccccn1)C(=O)CCC1CCCN(Cc2ccccc2OC(F)F)C1 (centres undefined)	-29.3% (inactive)
OC(CNCC1CCCO1)Cn1c2ccc(Br)cc2c2cc(Br)ccc21 (centres undefined)	101% (active)
O=C(CSc1nncn1-c1cccnc1)N1CCOCC1	-14.1% (inactive)
COCCCNC(=S)NC(=O)c1ccccc1	-18.2% (inactive)

SMILES	inhibition
CC(C)(C)OC(=O)C[C@H]1C/C=C\C[C@@H](CC(=O)N[C@H](CO)Cc2ccccc2)C(=O)NC[C@@H](c2ccccc2)OC1=O	9.47% (inactive)
Cc1c(NC(=O)CCC2CCCCC2)cc(C(=O)N2CCOCC2)cc1[N+](=O)[O-]	-15.2% (inactive)
CC(=O)c1ccccc1NC(=O)CC1(CC(=O)O)CCCCC1	10.9% (inactive)
CC1=C(C(N)=O)C(c2ccc3c(c2)OCO3)n2nc(-c3cccc(C)c3)nc2N1 (centres undefined)	7.35% (inactive)
CCCCOc1ccc(C(=O)N/C(=C/C=C/c2ccccc2)C(=O)N2CCOCC2)cc1	-5.91% (inactive)
COc1cc(NC(=O)c2ccc(CNc3c(N4CCCC4)c(=O)c3=O)cc2)cc(OC)c1OC	-9.99% (inactive)
C/C(=N\NC(=O)c1cc(-c2ccc(O)cc2)nc2ccccc12)c1cccnc1	-9.48% (inactive)
COc1ccc(CC(=O)NCC(=O)N/N=C/c2cc(Br)ccc2OC)cc1	41.6% (inactive)
COc1cccc(OC)c1C(=O)Nc1ccc2c(c1)n(C)c(=O)n2C	6.22% (inactive)
COc1cccc2cc(C(N)=O)/c(=N\NC(=O)c3ccccc3)oc12	56.6% (active)
COc1ccccc1C(=O)NCC(=O)NCCSc1ccc(Br)cc1	12.7% (inactive)
COC(=O)c1ccc(Sc2ccc(F)cc2)c(N)c1	-11% (inactive)
COn1c(=O)c(=O)n(OC)c2ccccc21	-14.5% (inactive)
CCN(CC)CCC(c1cc(OC)c(OC)c(OC)c1)c1c(OC)cc(OC)c2c(-c3ccccc3)cc(=O)oc12 (centres undefined)	62.7% (active)
Cc1ccccc1C(=O)N1CCN(c2ccc(NC(=O)c3cccs3)cc2)CC1	53.9% (active)
c1ccc(-c2cc3c(NCC4COc5ccccc5O4)ncnc3s2)cc1 (centres undefined)	31.6% (inactive)
O=C(Nc1ccc(C(F)(F)F)cc1)c1cccc(-n2cnnn2)c1	-13.9% (inactive)
O=C(CN(c1cccc(Cl)c1)S(=O)(=O)c1ccccc1)NN=C1CCCC1	-14% (inactive)
CCOC(=O)/C=C/C(=O)OCC(=O)NC(c1ccccc1)c1ccccc1	69.4% (active)
COc1ccc(C2CC(=O)Nc3sc(=N)c4c(N)c(C#N)c(N)nc4c32)cc1OC (centres undefined)	19.8% (inactive)
COc1ccc(-c2cc(C(=O)N(C)CC(=O)Nc3ccccc3Cl)c3ccccc3n2)cc1OC	54.1% (active)
CC(C)CCSc1ncnc2c1oc1nc3c(cc12)COC(C)(C)C3	-3.42% (inactive)
COc1ccc(NC(=O)[C@H](NC(=O)[C@@H]2Cc3ccccc3CN2)c2ccccc2)cc1	-1.06% (inactive)

SMILES	inhibition
Cc1ccc(CNC(=O)C2CCN(S(=O)(=O)c3ccc4nc5c(c(C(=O)O)c4c3)CC(C)CC5)CC2)cc1 (centres undefined)	6.94% (inactive)
CC(=O)Nc1ccccc1NC(=O)c1cc(C)cc(C)c1	-1.21% (inactive)
N#Cc1c(N)nc2c(c1N)CC(C(F)(F)F)O2 (centres undefined)	9.73% (inactive)
Cc1ccc(CNC(=O)c2cc(-c3ccccc3C)n(CC3CC(c4cccc([N+](=O)[O-])c4)=NO3)n2)cc1 (centres undefined)	26.5% (inactive)
O=c1oc2ccccc2cc1-c1cn(-c2ccccc2)c(=S)[nH]1	88.3% (active)
COC(=O)c1ccc(C2C3=C(Nc4nnnn42)c2ccccc2OC3)cc1 (centres undefined)	14.2% (inactive)
COc1ccc(CCNC(=O)COC(=O)c2ncc(Cl)c(Cl)c2Cl)cc1OC	8.42% (inactive)
COc1ccc(C(=O)OCc2cc(=O)n3ccsc3n2)cc1F	2.88% (inactive)
COCCCNc1nc2c(-c3cccc(C(F)(F)F)c3)nnn2c2ccccc12	17.3% (inactive)
O=c1c2ccccc2nc(N/N=C/c2ccccc2)n1O	-0.971% (inactive)
Cc1[nH]nc(-c2ccc(OCc3cnn(-c4ccccc4)c3)cc2O)c1Oc1ccc(Cl)cc1	68.4% (active)
Cc1nnc(NCCO)c2ccccc12	-14% (inactive)
S=C(NCc1cccnc1)Nc1ccc(Cl)cc1Cl	4.36% (inactive)
CC(C)CCN(C(=O)c1csnn1)C(C(=O)NC1CCCC1)c1ccccc1 (centres undefined)	1.25% (inactive)
CCN(CC)CCCNC(=O)CCc1ccccc1	27.2% (inactive)
Cc1nc(Nc2ccccc2F)c2nnn(Cc3ccccc3Cl)c2n1	4.88% (inactive)
CCOC(CNC(=O)C1CCN(S(=O)(=O)c2ccc3nc4c(c(C(=O)O)c3c2)CC(C)CC4)CC1)OCC (centres undefined)	14.5% (inactive)
Cc1cnc(C(=O)OCC(=O)Nc2ccc(Cl)cc2Cl)cn1	21.4% (inactive)
COC(=O)CSC1=C(C#N)C(c2ccccc2OC)C(C(=O)OC)C(=O)N1 (centres undefined)	15.2% (inactive)
COC(=O)c1ccc(C)c(NC(=O)Cn2c(C)csc2=O)c1	26.8% (inactive)
Cc1ccc(S(=O)(=O)NCC(=O)Nc2ccc3c(c2)OCCO3)cc1	10% (inactive)
CC(C)NC(=O)c1ccccc1S(=O)c1ccccc1C#N (centres undefined)	-7.43% (inactive)
Nc1ccc(C(=O)Nc2ccccc2N)cc1	54.8% (active)

SMILES	inhibition
COc1ccccc1N1CCN(S(=O)(=O)c2ccc(Cl)cc2)CC1	0.916% (inactive)
Cn1cc([N+](=O)[O-])c(C(=O)Nc2cnn(Cc3ccc(F)cc3)c2)n1	61.3% (active)
COc1ccc(C(=O)/C=C/c2cccnc2)c(OC)c1	54.3% (active)
COc1cc(C(C(=O)NC2CCCC2)N(Cc2ccccc2)C(=O)c2snc(C(N)=O)c2N)ccc1O (centres undefined)	21.6% (inactive)
OC(COc1ccc(Br)cc1)CN1CCCC1 (centres undefined)	2.28% (inactive)
Cc1ccc(N(CC(=O)NCC2CCCO2)C(=O)CNS(=O)(=O)c2ccc(Cl)cc2)cc1 (centres undefined)	-1.2% (inactive)
CC[C@]1(C(=O)OC)[C@H]2C(=O)N(Cc3ccccc3)C(=O)[C@H]2[C@H]2CN=C(SCc3ccc(C#N)cc3)N21	93% (active)
CCOc1ccc(CN2CCN(Cc3c[nH]c4ccccc34)CC2)cc1	20.2% (inactive)
CC1CC(C)CN(S(=O)(=O)c2cccc(C(=O)N3C(=O)c4cccc(N)c4C3=O)c2)C1 (centres undefined)	19.4% (inactive)
Cc1cc(C)c2[nH]c(=O)c(CN(Cc3ccccc3)C(=S)NCCCN(C)C)cc2c1	90.9% (active)
COc1cccc2sc3cc(NCC[C@@H]4CCCN4C)ccc3c(=O)c12	-8.67% (inactive)
Cc1ccnc(NC(=O)C2CCN(S(=O)(=O)c3c(C)c(C)cc(C)c3C)CC2)c1	84.8% (active)
CC[C@H]1OC(=O)[C@H](C)[C@@H](O[C@H]2C[C@@](C)(OC)[C@@H](O)[C@H](C)O2)[C@H](C)[C@@H](O[C@@H]2O[C@H](C)C[C@H](N(C)C)[C@H]2O)[C@](C)(O)C[C@@H](C)[C@@H]2N[C@@H](COCCOC)O[C@H]([C@H]2C)[C@]1(C)O	-10.6% (inactive)
COc1ccc(C(=O)Nc2ncc3c(n2)-c2ccccc2CC3)cc1	22.2% (inactive)
Cc1cc2[nH]ncc2cc1NC(=S)NC(=O)c1ccccc1	35% (inactive)
Cc1nc(Cl)cc(N/N=C/c2ccccc2)n1	-5.97% (inactive)
CCCCN1C(=O)/C(=C/C=C2/C=Cc3ccccc3N2CC)SC1=S	64.7% (active)
CCCc1ccc(OCCNC(=O)c2ccco2)cc1	-4.69% (inactive)
Cc1noc(C)c1-c1ccc2ncnc(NC(C)c3ccco3)c2c1 (centres undefined)	83.9% (active)
O=C(Nc1ccccc1Cc1ccccc1)c1ccc2c(c1)SC1=NS(=O)(=O)CCN12	20.2% (inactive)
